# From PubChem
# mHTT CaM bind – disrupts binding of mutant huntingtin to calmodulin | P42858 | AlphaScreen His-mHTT/GST-CaM binding, luminescence | inhibition, % at 15 µM | actives 3.6% (n = 190,000)
# Pf apPOL inh – Pf-apPOL DNA polymerase inhibition | Recombinant Pf-apPOL, molecular beacon fluorescence, 1.5 h | inhibition, % at 10 µM | actives 0.25% (n = 210,000)
# Hits are given with their value; i = inactive; nt = no result given. Many of the other results were omitted from the sample, so hits are more common in it than they were. Cut-off read from the data, not from the text of the source: active = inhibition above about 50%; inactive = the rest.
SMILES,mHTT CaM bind,Pf apPOL inh
O=C(NCCC1=CCCCC1)C1CCN(c2nc3ccccc3[nH]2)CC1,i,i
CCSc1ccccc1C(=O)Nc1nnc(C2CCCCC2)o1,i,i
COc1ccc(NC(=O)C2C(C=C(Cl)Cl)C2(C)C)cc1 (centres undefined),i,i
CCCC1C(C#N)=C(N)SC(N)=C1C#N,i,i
Cc1ccc(S(=O)(=O)N2CCN(C(=O)c3ccccc3Cl)CC2)cc1C,i,i
O=C(c1ccc(S(=O)(=O)N2CCCCC2)cc1)N1CCN(c2ccccc2)CC1,100,i
O=C(NC1CCCCC1)c1ccc(S(=O)(=O)N2CCCC2)cc1,i,i
COc1ccc(-c2nnc(NC(=O)c3cccs3)o2)cc1,66.0,i
COCCCN1C(=S)NC2c3cc([N+](=O)[O-])ccc3OC1(C)C2C (centres undefined),i,i
Cc1ccc(CC(=O)Nc2nnc(C3CC(=O)N(c4ccccc4)C3)o2)cc1 (centres undefined),i,i
COCCn1cc2c3c(cccc31)CN(C(=O)c1ccc(F)c(F)c1)CC2,61.3,i
COc1ccc(N=C2NC(=O)CC(C(=O)Nc3cc(C(F)(F)F)ccc3Cl)S2)cc1 (centres undefined),78.0,i
Cc1ccc(NC(=O)N2CCCC2c2c(C)noc2C)cc1 (centres undefined),i,i
Cn1nc(-c2nc(-c3cccc(F)c3)no2)c2c1CCN(C(=O)C1CCCO1)C2 (centres undefined),i,i
Cn1c(=O)c2ccnn2c2ccc(C(=O)NCc3ccccc3)cc21,i,i
COc1ccc([C@H]2C[C@H](n3cc(-c4ccc(F)cc4)nn3)[C@@H](O)CN2Cc2cccs2)cc1,63,i
O=C(c1cccs1)N1CCN(c2[nH]ncc2-c2ccncc2)CC1,i,i
O=S(=O)(NCC(O)c1ccc(C(F)(F)F)cc1)c1ccc2c(c1)CCCC2 (centres undefined),100,i
Cc1nc2cc(N3CC(C(=O)NCc4ccc(C)c(C)c4)CC3=O)ccc2o1 (centres undefined),i,i
COc1cc(/C=C/c2ccc3cccc(O)c3n2)cc([N+](=O)[O-])c1O,93,i
Cc1ccc(C(=O)CC(=CC(=C(C#N)c2ccc([N+](=O)[O-])cc2)c2ccc(C)cc2)c2ccccc2)cc1,nt,i
O=C(Nc1cc(Cl)ccc1O)c1cc2n(n1)C(C(F)(F)F)CC(c1ccc(Cl)cc1)N2 (centres undefined),89,i
O=C1CCCC2=C1C(c1ccc(F)cc1)Nc1ccc3ncccc3c12 (centres undefined),i,i
COc1cc2c(cc1OC)C(C(=O)O)C(c1cccs1)N(C)C2=O (centres undefined),i,i
O=C(CSc1nnc(-c2ccco2)c(-c2ccco2)n1)Nc1cccc([N+](=O)[O-])c1,98,i
SMILES,mHTT CaM bind,Pf apPOL inh
Cc1ccc(NS(=O)(=O)c2ccc(S(N)(=O)=O)cc2)cc1C,i,i
CC(C)(C)c1csc(NN=Cc2ccc3c(c2)OCO3)n1,nt,i
Cc1cc(OCC(=O)Nc2cccc(F)c2)nc(N2CCC(C)CC2)n1,i,i
COc1ccc(CCC(=O)N(CCc2cccs2)C2CC2)cc1,i,i
CCCCCc1ccc(S(=O)(=O)Nc2ncccc2OCc2cc(F)cc(F)c2)cc1,nt,i
CCN(CC)C(=O)Oc1ccc2c(c1)OC(=Cc1cc(OC)c(OC)cc1OC)C2=O,i,i
COCCNC(=O)C1CCCc2c1[nH]c1ccccc21 (centres undefined),i,i
Cc1ccc(C(=O)N2CCC(CCNS(=O)(=O)c3cccc(C)c3)CC2)cc1,i,i
Cc1nc2c(C(=O)NCc3ccccc3)cnn2c(C)c1Cc1cccc(Cl)c1,i,i
CN(C)c1ccc(CN2CCCC2c2nc(-c3cccnc3)no2)cc1 (centres undefined),56,i
COc1ccc(C2C3=C(CC(C)(C)CC3=O)OC3=C2C(=O)CC(C)(C)C3)cc1OC,i,i
O=c1c(-c2ccc3c(c2)OCCO3)coc2c(CN3CCCCC3)c(O)ccc12,i,i
Cc1cccc(-c2nc(C3CCN(C(=O)COc4ccc(Cl)cc4)CC3)no2)c1,80,i
COc1ccc(C2=NN(C(C)=O)C(c3ccc(Cl)cc3)C2)cc1 (centres undefined),nt,i
CC(=O)c1sc(NC(=O)C2CC3CCC2C3)nc1C (centres undefined),i,nt
CCOc1ccc(CNC(=O)c2ccc3c(c2)NC(=O)C(N2CCCCC2)S3)cc1OC (centres undefined),i,i
CCOc1ccccc1C1CC(c2ccc(Br)cc2)Nc2nc(N)nn21 (centres undefined),99,i
N#CC(C(=O)N1CCOCC1)=C1N=C(NC(=O)c2cccs2)c2ccccc21,i,i
COc1ccc(CN(CCC(c2ccc3c(c2)OCO3)c2ccccc2OC)C(C)=O)cc1OC (centres undefined),68,i
CC1(C)Cc2cccc(OCC(=O)N3CC(c4nc5ccccc5[nH]4)C3)c2O1,i,i
COc1ccc(C2Nc3ccccc3C3C=CCC32)cc1[N+](=O)[O-] (centres undefined),86,i
